Screens deposited in PubChem BioAssay by National Center for Advancing Translational Sciences (NCATS).
Compounds with a hit are over-represented: about 8% of the library has one in this group of screens.
HT1080 IDH1KD tx – HT-1080 IDH1 knockdown cell toxicity (counter line) | actives 2% (n = 360,000) | Potency, µM (doses to about 46.1 µM), actives largely listed as cytotoxic | HT-1080 IDH1 knockdown viability, ATP luminescence, 48 h
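Luminescent ATP read-out (CellTiter-Glo, 10 min at room temperature) after 48 h compound exposure at 37 °C gave viability of IDH1-knockdown HT-1080 cells. Activity was normalised to DMSO and cell-free wells, then fitted as concentration-response curves.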
KB-3-1 cytotox – KB-3-1 parental cell cytotoxicity. AID 1347075. Potency, µM (titrated, usually from 46.1 µM), usual class: cytotoxic. actives 1.4% (n = 400,000). KB-3-1 viability, CellTiter-Glo ATP luminescence, 72 h; further: nearly all actives have a fitted effect of over 60% in size
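Luminescent ATP read-out (CellTiter-Glo) measures survival of drug-naive KB-3-1 cells after 72 h compound exposure at 37 °C. Titration series was screened from lowest to highest concentration, with DMSO vehicle plates as background controls.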
MCF10A rereplic – DNA re-replication induction in MCF 10a cells; MCF 10A DNA re-replication, Hoechst nuclear intensity, 48 h; Potency, µM (doses to about 46.1 µM), hits mostly activators; actives 2.9% (n = 350,000); AID 624296; further: nearly all actives have a fitted effect of over 50% in size
HT1080-NT tox – kills 2HG-producing HT-1080-NT fibrosarcoma cells; Potency, µM (series often up to 46.1 µM), most hits filed as cytotoxic; actives 1.6% (n = 360,000); HT-1080-NT fibrosarcoma viability, CellTiter-Glo ATP luminescence, 48 h;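 further: NT is the 2HG producing partner of a matched IDH1 knockdown line; nearly all actives have a fitted effect of over 55% in size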
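Viability by CellTiter-Glo luminescence after 48 h compound exposure at 37C of HT-1080-NT cells (750/well, RPMI, 5% FBS). % activity scaled between DMSO wells and medium-only wells, then curve-fitted and categorized by curve class.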
SW480 rereplic – DNA re-replication induction in SW480 cells | SW480 DNA re-replication, Hoechst DNA content imaging, 48 h | Potency, µM (series often up to 46.1 µM), usual class: activators | actives 1.8% (n = 340,000); further: nearly all actives have a fitted effect of over 55% in size
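Compounds, transferred as 23 nL by pin tool, were incubated with cells for 48 hr; DNA content per nucleus was then quantified by Hoechst staining and fluorescence plate imaging.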
KB-V1 cytotox – kills drug-selected multidrug resistant KB-V1 cells. KB-V1 MDR cells viability, CellTiter-Glo, 72 h. AID 1347076. actives 3.4% (n = 400,000). Potency, µM (doses to about 46.1 µM), hits mostly cytotoxic; further: nearly all actives have a fitted effect of over 60% in size
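Cytotoxicity toward P-gp-expressing KB-V1 cells was determined as loss of CellTiter-Glo luminescence after 72 h at 37 degrees C. Compounds were tested in quantitative HTS format across a concentration range, with curves fitted to normalized data.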
Each line names hits and unclear results; the compound was inactive in the other large screens. The call rests on the fitted dose curve; in most records, active means well fitted curve in the direction sought with a large enough effect; inconclusive means small, poorly fitted or top-dose-only effect, or another doubt; inactive means no such curve, though single readings can be large; an effect the other way counts as inactive or inconclusive.

CCN(CC)c1nc(-c2ccc(Cl)cc2)cc(C(F)(F)F)c1C#N	MCF10A rereplic 1.2µM, SW480 rereplic inconclusive
CCOC(=O)c1c(NC(=O)c2ccc(N3C(=O)C4C5C=CC(C5)C4C3=O)cc2)sc2c1CCCC2 (stereo not drawn)	MCF10A rereplic inconclusive, KB-V1 cytotox 16µM
C=CCNC(=O)/C(=C/c1cn(-c2ccccc2)nc1-c1cccc([N+](=O)[O-])c1)NC(=O)c1ccccc1	SW480 rereplic inconclusive, KB-V1 cytotox 16µM
COc1ccc2c(c1)[C@H]1[C@H](CO2)[C@H](c2ccccc2)[C@]2(C)C(=O)Nc3cc(C)ccc3C(=O)N12	MCF10A rereplic inconclusive, SW480 rereplic inconclusive, KB-V1 cytotox inconclusive
CCOc1ccc(N(C(C)C(=O)NCCSc2ccc(Cl)cc2)S(C)(=O)=O)cc1 (stereo not drawn)	KB-3-1 cytotox inconclusive (no result: HT1080 IDH1KD tx, MCF10A rereplic, HT1080-NT tox, SW480 rereplic)
CCN1CCN(c2ccc(NC(=O)c3cc4ccccc4cc3OC)cc2C)CC1	HT1080 IDH1KD tx inconclusive, KB-3-1 cytotox 15µM, MCF10A rereplic inconclusive, HT1080-NT tox inconclusive, SW480 rereplic inconclusive, KB-V1 cytotox inconclusive
CCCCCC1CC(=O)N(Cc2ccccc2)C(=O)N1 (stereo not drawn)	none
COc1ccc(NC(=O)C2CCCCN2S(=O)(=O)c2ccc(F)cc2)c(OC)c1 (stereo not drawn)	KB-V1 cytotox 5.8µM
COc1ccc(-c2csc(NC(C)c3nc4cc(Cl)c(N5CCCCC5)cc4n3CCCO)n2)cc1 (stereo not drawn)	HT1080 IDH1KD tx inconclusive, KB-3-1 cytotox inconclusive, MCF10A rereplic inconclusive, HT1080-NT tox inconclusive, SW480 rereplic 0.15µM
C[C@@]12C(=O)Nc3cc(F)ccc3C(=O)N1[C@H]1c3ccccc3OC[C@@H]1[C@@H]2c1ccccc1	HT1080 IDH1KD tx inconclusive
C=CCN(CC=C)S(=O)(=O)c1ccc(NC(=S)NC(=O)c2ccco2)cc1	KB-3-1 cytotox inconclusive, KB-V1 cytotox 13µM
CCOC(=O)c1cnc2cc(C(F)(F)F)ccc2c1Nc1cc(C)ccc1OC	none (no result: HT1080 IDH1KD tx, MCF10A rereplic, HT1080-NT tox, SW480 rereplic)
COc1ccc2c(CNC3CCCCCC3)c(C(=O)O)n(Cc3ccc(C)cc3)c2c1	none (no result: HT1080 IDH1KD tx, MCF10A rereplic, HT1080-NT tox, SW480 rereplic)
COc1ccc(OC)c2[nH]c(=O)c(CCNC(=O)C3CCCCC3)cc12	KB-V1 cytotox 9.2µM
Cc1sc(NC(=O)c2ccco2)c(C(c2cccnc2)N2CCC(C)CC2)c1C (stereo not drawn)	HT1080 IDH1KD tx 4.6µM, KB-3-1 cytotox 18µM, MCF10A rereplic inconclusive, HT1080-NT tox 21µM, KB-V1 cytotox inconclusive
COc1cc2nc(N3CCN(c4cc(C)ccc4C)CC3)nc(N)c2cc1OC	HT1080 IDH1KD tx 2.6µM, KB-3-1 cytotox inconclusive, MCF10A rereplic 6.5µM, HT1080-NT tox 2.6µM, SW480 rereplic inconclusive, KB-V1 cytotox inconclusive
Cc1cc(C)cc(OCc2ccc(C(=O)Nc3ccccc3F)o2)c1	KB-V1 cytotox inconclusive (no result: HT1080 IDH1KD tx, MCF10A rereplic, HT1080-NT tox, SW480 rereplic)
NNC(=O)c1cc2cc(Oc3ccccc3)ccc2[nH]1	MCF10A rereplic inconclusive, SW480 rereplic 5.8µM
CCOC(=O)C1=C(C)OC(N)=C(C#N)C1c1ccsc1 (stereo not drawn)	HT1080-NT tox inconclusive
Cc1cccc(C2=NN(c3ccccc3)[C@@H](C(=O)N3CCOC3=O)[C@@H]2c2ccc(F)cc2)c1	MCF10A rereplic inconclusive, SW480 rereplic inconclusive
CC1=NN(c2ccccc2)C(=O)/C1=C\c1ccc(Oc2ccc([N+](=O)[O-])cc2[N+](=O)[O-])cc1	HT1080 IDH1KD tx 10µM, MCF10A rereplic inconclusive, HT1080-NT tox 21µM
Cc1ccc2onc(CC(=O)N3CCN(c4cccc(C)c4C)CC3)c2c1	none (no result: HT1080 IDH1KD tx, MCF10A rereplic, HT1080-NT tox, SW480 rereplic)
O=C(Nc1cc(S(=O)(=O)N2CCOCC2)ccc1N1CCCC1)C1COc2ccccc2O1 (stereo not drawn)	none
CN1CCCN(S(=O)(=O)c2ccccc2)c2nc3ccccc3nc21	MCF10A rereplic inconclusive
Cc1ccccc1OCC(=O)Nc1c2c(nn1C(C)(C)C)CS(=O)(=O)C2	SW480 rereplic 18µM
O=c1c2cccc3c2c(nn1CN1CCOCC1)-c1ccccc1-3	HT1080 IDH1KD tx inconclusive, KB-3-1 cytotox 4.1µM, MCF10A rereplic inconclusive, KB-V1 cytotox 1.6µM
O=[N+]([O-])c1cc(Cl)c(O)c2ncccc12	HT1080 IDH1KD tx inconclusive, KB-3-1 cytotox 7.31µM, MCF10A rereplic inconclusive, SW480 rereplic 10.3µM
CCN(C(=O)Cn1cnc2onc(-c3ccc(F)cc3)c2c1=O)c1cc(C)ccc1C	none (no result: HT1080 IDH1KD tx, MCF10A rereplic, HT1080-NT tox, SW480 rereplic)
CCOc1ccc(/C=C2\SC(=O)N(CCNC(=O)C3COc4ccccc4O3)C2=O)cc1OC (stereo not drawn)	MCF10A rereplic inconclusive, KB-V1 cytotox 16µM
CCCCNc1nc(NCc2ccccc2)nc2ccccc12	HT1080 IDH1KD tx 16.4µM, KB-3-1 cytotox inconclusive, HT1080-NT tox inconclusive, KB-V1 cytotox inconclusive (no result: MCF10A rereplic, SW480 rereplic)
Cc1cccc(-c2noc(CN(C(=O)c3c(-c4ccccc4Cl)noc3C)C(C)C)n2)c1	KB-3-1 cytotox inconclusive, MCF10A rereplic inconclusive, KB-V1 cytotox inconclusive
CN(NS(=O)(=O)c1ccc(Br)cc1)c1nc(C(F)(F)F)nc2ccccc12	HT1080 IDH1KD tx 18µM, KB-3-1 cytotox inconclusive, HT1080-NT tox inconclusive, KB-V1 cytotox inconclusive
COCCCn1c(=O)/c(=C\c2ccccc2OC(C)C)s/c1=C(/C#N)C(=O)Nc1ccc(C(=O)O)cc1	MCF10A rereplic 26µM, SW480 rereplic inconclusive
Cc1ccsc1CN(C)c1ncnc2ccc(-c3ccc4c(c3)OCO4)cc12	KB-3-1 cytotox inconclusive (no result: HT1080 IDH1KD tx, MCF10A rereplic, HT1080-NT tox, SW480 rereplic)
O=C1CCCC/C1=N\Nc1ccc(OCc2ccccc2)cc1	HT1080 IDH1KD tx 5.2µM, HT1080-NT tox inconclusive
COc1cc(CNC(C)c2ccccc2)cc(Br)c1OCc1ccccc1 (stereo not drawn)	HT1080 IDH1KD tx inconclusive, KB-3-1 cytotox inconclusive, MCF10A rereplic inconclusive, HT1080-NT tox 16µM, SW480 rereplic 23µM, KB-V1 cytotox inconclusive
